Drawing on PMC8384837, “Expanding the binding specificity for RNA recognition by a PUF domain”, this text covers binding signal for six sequences.

One assay has as its target PUM1 PUF domain R3-CRR (Homo sapiens, UniProt Q14671 828-1176, Q939R). The assay can be described thus: yeast three-hybrid, YBZ-1, SC-Leu-His + 0.5 mM 3-AT, 4 days. The settings on record: tags: N-Gal4 AD-HA kept; label: inside an RPR1-promoter hybrid RNA with tandem MS2 sites; ssRNA. In outline: (§1)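 Sequencing with Illumina followed PCR amplification of the repeat regions from transformants grown four days on SC-Leu (input) or SC-Leu-His + 0.5 mM 3-AT (selection). The transformants were strain YBZ-1 with a LexA–MS2 coat fusion and a HIS3 reporter, carrying Pumilio-1 PUF domain libraries and matching RNA elements. The interaction score is the log change in variant frequency from input to selection, computed in log2 with a pseudocount of 1 for absent variants.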
Take “GGCUAGAACUAGUGGAUCCCCCGGCGCCCGGCGGCUCGAGCCCGGGUAAGUGUAAUUAGUCUGCAUGCCGCCGGGCGCCAUGCCUGCAGGUCGACUCUAGAAAACAUG”: the binding signal is 2.3 log2 enrichment (interaction score).

In the case of “GGCUAGAACUAGUGGAUCCCCCGGCGCCCGGCGGCUCGAGCCCGGGUAAGUGUAAAUAGUCUGCAUGCCGCCGGGCGCCAUGCCUGCAGGUCGACUCUAGAAAACAUG”, the binding signal is 2.78 log2 enrichment (interaction score).

With “GGCUAGAACUAGUGGAUCCCCCGGCGCCCGGCGGCUCGAGCCCGGGUAAGUGUAAGUAGUCUGCAUGCCGCCGGGCGCCAUGCCUGCAGGUCGACUCUAGAAAACAUG”, the binding signal was 1.17 log2 enrichment (interaction score).

The target in the next assay is PUM1 PUF domain R5-GRI (Homo sapiens, UniProt Q14671 828-1176, C1007G;Q1011I). Described as above. To be noted: tags: N-Gal4 AD-HA kept; label: inside an RPR1-promoter hybrid RNA with tandem MS2 sites; ssRNA. Put shortly:
as §1
On to “GGCUAGAACUAGUGGAUCCCCCGGCGCCCGGCGGCUCGAGCCCGGGUAAGUGUUAAUAGUCUGCAUGCCGCCGGGCGCCAUGCCUGCAGGUCGACUCUAGAAAACAUG”, for which the binding signal was 3.43 log2 enrichment (interaction score).

On to “GGCUAGAACUAGUGGAUCCCCCGGCGCCCGGCGGCUCGAGCCCGGGUAAGUGUAAAUAGUCUGCAUGCCGCCGGGCGCCAUGCCUGCAGGUCGACUCUAGAAAACAUG”, for which the binding signal was 3.04 log2 enrichment (interaction score).

For the sequence “GGCUAGAACUAGUGGAUCCCCCGGCGCCCGGCGGCUCGAGCCCGGGUAAGUGUCAAUAGUCUGCAUGCCGCCGGGCGCCAUGCCUGCAGGUCGACUCUAGAAAACAUG”, the binding signal is 1.2 log2 enrichment (interaction score).

In the case of “GGCUAGAACUAGUGGAUCCCCCGGCGCCCGGCGGCUCGAGCCCGGGUAAGUGUGAAUAGUCUGCAUGCCGCCGGGCGCCAUGCCUGCAGGUCGACUCUAGAAAACAUG”, the binding signal is 3.52 log2 enrichment (interaction score).

The next assay addresses PUM1 PUF domain R3-WWR (Homo sapiens, UniProt Q14671 828-1176, C935W;R936W;Q939R). The assay is described as above. To be noted: tags: N-Gal4 AD-HA kept; label: inside an RPR1-promoter hybrid RNA with tandem MS2 sites; ssRNA. In outline: as §1
As for “GGCUAGAACUAGUGGAUCCCCCGGCGCCCGGCGGCUCGAGCCCGGGUAAGUGUAAUUAGUCUGCAUGCCGCCGGGCGCCAUGCCUGCAGGUCGACUCUAGAAAACAUG”, the binding signal is 3.35 log2 enrichment (interaction score).

Consider “GGCUAGAACUAGUGGAUCCCCCGGCGCCCGGCGGCUCGAGCCCGGGUAAGUGUAAAUAGUCUGCAUGCCGCCGGGCGCCAUGCCUGCAGGUCGACUCUAGAAAACAUG”, for which the binding signal was 0.59 log2 enrichment (interaction score).

As to “GGCUAGAACUAGUGGAUCCCCCGGCGCCCGGCGGCUCGAGCCCGGGUAAGUGUAAGUAGUCUGCAUGCCGCCGGGCGCCAUGCCUGCAGGUCGACUCUAGAAAACAUG”, the binding signal was 5.22 log2 enrichment (interaction score).

The target in another assay is PUM1 PUF domain R5-KFV (Homo sapiens, UniProt Q14671 828-1176, C1007K;R1008F;Q1011V). The assay is described as above. To be noted: tags: N-Gal4 AD-HA kept; label: inside an RPR1-promoter hybrid RNA with tandem MS2 sites; ssRNA. In outline: as §1
As for “GGCUAGAACUAGUGGAUCCCCCGGCGCCCGGCGGCUCGAGCCCGGGUAAGUGUUAAUAGUCUGCAUGCCGCCGGGCGCCAUGCCUGCAGGUCGACUCUAGAAAACAUG”, the binding signal is 6.19 log2 enrichment (interaction score).

Regarding “GGCUAGAACUAGUGGAUCCCCCGGCGCCCGGCGGCUCGAGCCCGGGUAAGUGUAAAUAGUCUGCAUGCCGCCGGGCGCCAUGCCUGCAGGUCGACUCUAGAAAACAUG”, the binding signal is 3.95 log2 enrichment (interaction score).

With “GGCUAGAACUAGUGGAUCCCCCGGCGCCCGGCGGCUCGAGCCCGGGUAAGUGUCAAUAGUCUGCAUGCCGCCGGGCGCCAUGCCUGCAGGUCGACUCUAGAAAACAUG”, the binding signal was 5.97 log2 enrichment (interaction score).
